From PubChem BioAssay (NCI)
About 79,000 compounds went through this panel and 15% of them were active in at least one assay; those are over-represented in the sample as a whole. Values without a mark were called inactive. Calls of active or inactive are those of the source. Rule as the data show it: active = growth inhibition above about 70%; inactive = the rest.

Assay: NCI Yeast Anticancer Drug Screen. Data for the rad50 strain (AID 155);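 also: 0% = growth of vehicle-only cultures of the same strain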
Details: S. cerevisiae rad50 strain growth inhibition; at 100.0 µM; active compounds read high
Procedure, shortened: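 Relative growth inhibition (compound vs vehicle) was measured in yeast with a defined repair-gene alteration.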

| SMILES | growth inhibition |
| --- | --- |
| CC(CN(C)C)C(=O)/C=C/c1ccc(Cl)c(Cl)c1 (configuration not stated) | 95% (active) |
| CCCCCCNCCCNc1c2cc(OC)ccc2nc2cccc([N+](=O)[O-])c12 | 96% (active) |
| NC(=S)N1N=C2c3ccccc3CC[C@H]2[C@@H]1c1ccc(Cl)cc1 | 85% (active) |
| C/C(=N/NC(=S)Nc1ccccc1C)c1ccccn1 | 5% |
| O=C1/C(=C/c2ccc(Cl)c(Cl)c2)CNC/C1=C\c1ccc(Cl)c(Cl)c1 | 95% (active) |
| CC(C)OP(=O)(OC(C)C)C(=NCCO)NNc1ccc([N+](=O)[O-])cc1 | 91% (active) |
| N#CCC(=O)N/N=C(\c1ccccc1)C(c1ccccc1)C1(O)C(=O)Nc2c(Cl)ccc(Cl)c21 (configuration not stated) | 25% |
| CC(C)(CN1CCCCC1)C(=O)CC(SCCS(=O)(=O)O)c1ccccc1 (configuration not stated) | 11% |
| COC1=CCC23C(=O)C=CC(=O)C2(C1)C(=O)c1ccccc1C3=O (configuration not stated) | 87% (active) |
| CCCCN(CCCC)c1ccc(N=Nc2ccc(S(=O)(=O)O)cc2)cc1 | 93% (active) |
| c1ccc2nc3c(nc2c1)sc1ccccc13 | 82% (active) |
| O=C1c2ccccc2-c2ccc(N=Cc3ccccc3)cc21 | 96% (active) |
| CNC(=S)N/N=C(/C)CCC/C(C)=N/NC(=S)NC | 92% (active) |
| Nc1ccc(/C=C/c2ccc3cccnc3c2)cc1 | 29% |
| COc1ccc2c3c1OC(C)C31CC(=O)CCC1CC2 (configuration not stated) | 13% |
| CCOC(=O)Nc1ccc(C)c(NC(=O)OCC)c1 | 26% |
| CCN(CC)CCNc1ccc2nc(C)n3c4ccc(OC)cc4c(=O)c1c23 | 87% (active) |
